Data as given in PubChem BioAssay (NCI).
This is part of a sample that, as a whole, favours compounds with a hit. Of some 83,000 tested, about 20% had one in any assay.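 Results are percent growth after 48 hours of single-concentration exposure. 100 means growth as in untreated cells, lower positive values show inhibition; negative values down to -100 show cell death.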 A number with no mark means an inactive call. The source made the active and inactive calls.

test system: SK-OV-3 ovarian; test: NCI-60 one-dose screen, 48 h (100 = growth as untreated, 0 = no growth, -100 = all killed); conditions: 10 µM unless noted
Protocol: Growth inhibition of the SK-OV-3 human tumor cell line is measured as a screen for anti-cancer activity. Cells are grown in 96 well plates and exposed to the test compound for 48 hours. Compounds are tested at a single concentration, which is 10^-5 M for most compounds. The reported endpoint is percent growth (GI% or GIPRCNT), where numbers from 0 - 100% represent growth inhibition, and numbers from -100% - 0 represent cell death. For example, a value of 40 represents 60% growth inhibition. A value of 0 means no net growth occurred over the course of the experiment. A value of -40 indicates 40% of cells at the beginning of the experiment died by the end of the experiment. A value of -100 means all cells are dead at the end of the experiment.
NCI-60 Human Tumor Cell Lines Screen was performed using the standard one-dose NCI protocol, which is described in more detail at https://dtp.cancer.gov/discovery_development/nci-60/default.htm.
Compounds with GIPRCNT values below 10 were considered active. Activity score was based on GIPRCNT using the following formula: […]
Score is 0 for GIPRCNT values of 100 or above, 50 for GIPRCNT values of 0, and 100 for GIPRCNT values of -100.

Row | Structure (SMILES) | growth
1 | ClC1=NC(Cl)C(Cl)=N/C1=N\c1ncn[nH]1 (stereo not given) | 66.3%
2 | Clc1ccccc1CNc1c2ccccc2nc2ccccc12 | 54.9%
3 | CC(C)(C)c1nn(-c2ccccc2)c2c1C(=O)CSC(c1ccccc1Cl)N2 (stereo not given) | 7.26% (active)
4 | CN(C)N1C(=O)c2c(Cl)c(Cl)c(Cl)c(Cl)c2C1=O | 106%
5 | C[Si](C)(C)C(c1ccccc1)c1ccccc1 | 98.4%
6 | Cc1cc(N)cc(C)c1-c1c(Br)cc(N)cc1Br | 6.33% (active)
7 | CCCCCCCCCCCCCC1=NC(C)(C)CN1C(C)C | -2.05% (active)
8 | CCOC(=O)C(Cc1ccccc1)n1c(O)c(/C=N/c2ncc(Cc3ccc(Cl)cc3Cl)s2)sc1=S (stereo not given) | 0.0373% (active)
9 | CC(C)CCSc1nc(-c2ccc(F)cc2)c(C#N)c(N2CCCCC2)n1 | 105%
10 | O=C(CC(=O)c1ccccc1F)Nc1ccc([N+](=O)[O-])cc1 | 108%
11 | O=C(N/N=C/c1ccccc1O)c1ccncc1 | 63.1%
12 | COc1cc(C2CC(c3ccc(Cl)cc3)=NN2C(C)=O)ccc1Oc1ccnc2cc(Cl)ccc12 (stereo not given) | 18.4%
13 | C=C(C)[C@@H]1CC[C@]2(C(=O)O)CC[C@]3(C)[C@H](CC[C@@H]4[C@@]5(C)C[C@@H](CC#Cc6ccc(C(C)=O)s6)[C@H](O)C(C)(C)[C@@H]5CC[C@]43C)[C@@H]12 | 27.7%
14 | C=C(COC(C)=O)[C@H]1CC/C(C)=C/CC/C(C)=C/CC[C@@]2(C)O[C@H]2C1 | 125%
15 | CO[C@H](C(=O)[C@@H](O)[C@@H](C)O)[C@@H]1Cc2cc3cc(O[C@H]4C[C@@H](O[C@H]5C[C@@H](O)[C@H](O)C(C)O5)[C@H](O)C(C)O4)c(C)c(O)c3c(O)c2C(=O)[C@H]1O[C@H]1C[C@@H](O[C@H]2C[C@@H](O[C@H]3C[C@](C)(O)C(=O)C(C)O3)[C@@H](O)C(C)O2)[C@H](O)C(C)O1 (stereo not given in full) | 9.52% (active)
16 | O=c1c2cc(Br)cc(Br)c2nc(-c2ccc(Cl)cc2)n1/N=C/c1cccc(F)c1 | 52%
17 | CC(CN1CCN(CC(C)Nc2ccnc3cc(Cl)ccc23)CC1)Nc1ccnc2cc(Cl)ccc12 (stereo not given) | 97.2%
18 | O=C1OCC2=C1C(c1ccccc1)c1cc3c(cc1N2CCO)CCC3 (stereo not given) | -20.7% (active)
19 | CC1=CC(=O)OC1C/C=C(\C)CCC1[C@@]2(C)CCC[C@@](C)(C(=O)O)C2CC[C@@]1(C)O (stereo not given in full) | 98.1%
20 | COc1cc(NCCC2CCCCN2)c2ncccc2c1OC (stereo not given) | 116%

Row | Structure (SMILES) | growth
21 | CC(C)C/C=C/C=C/C(=O)N[C@@H](CC(N)=O)C(=O)N[C@@H]1C(=O)N[C@H](c2ccc(O)cc2)C(=O)N[C@H](CCCN)C(=O)N[C@H]([C@@H](C)O)C(=O)N[C@H](c2ccc(O)cc2)C(=O)N[C@H](c2ccc(O)cc2)C(=O)N[C@H]([C@H](C)O)C(=O)N[C@H](Cc2ccccc2)C(=O)N[C@H](CCCN)C(=O)N[C@H](c2ccc(O[C@H]3O[C@@H](CO)[C@@H](O)[C@@H](O)[C@H]3O[C@@H]3O[C@H](CO)[C@H](O)[C@H](O)[C@@H]3O)cc2)C(=O)N[C@H]([C@H](C)O)C(=O)N[C@H](c2ccc(O)cc2)C(=O)NCC(=O)N[C@H](CC(C)C)C(=O)N[C@H](C)C(=O)N[C@H](c2ccc(O)c(Cl)c2)C(=O)O[C@@H]1C(N)=O | 87.4%
22 | Cc1ccc(C(CN(C)C)C(=O)c2ccccc2)cc1 (stereo not given) | 97.6%
23 | CSC1=N/C(=C\c2cccc(OCc3ccc(Cl)cc3)c2)C(=O)N1 | 98.5%
24 | COc1cc(C2C(C#N)=C(N)Oc3cc4c(cc32)OCO4)cc2c1OCO2 (stereo not given) | -5.36% (active)
25 | O=C(Nc1ccc(Cl)cc1)c1cc(-c2ccc(Cl)cc2)c2sc(=O)[nH]c2n1 | -24.3% (active)
26 | Brc1ccsc1Br | 94.8%
27 | CS(=O)(=O)c1ccc(C(=O)N/N=C/c2cccc3ccccc23)cc1 | 78.1%
28 | CCC1N=C(N)N=C(N)N1c1ccc(Cl)cc1 (stereo not given) | 108%
29 | O=C(N/N=C/c1ccc([N+](=O)[O-])cc1)c1ccccc1Nc1ccnc(C(F)(F)F)c1 | 84.9%
30 | O=C(NNC(=O)c1cccc(Cl)c1)c1ccccc1 | 114%
31 | c1csc(-c2cnc3nonc3n2)c1 | 92.7%
32 | O=C(/C=C/c1ccc(F)cc1)N1CCN(C(=O)/C=C/c2ccc(C(F)(F)F)cc2)CC1 | 118%
33 | C/C(=N\Nc1ccc([N+](=O)[O-])cn1)c1ccc(N)cc1 | 115%
34 | CCN(CC)CCCCCCCCNc1c2ccc(Cl)cc2nc2ccc(OC)cc12 | -29.1% (active)
35 | CCC1=CC2CN(C1)Cc1c([nH]c3ccccc13)[C@@](C(=O)OC)(c1cc3c(cc1OC)N(C)[C@H]1[C@@](O)(C(=O)OC)[C@H](OC(C)=O)[C@]4(CC)C=CCN5CC[C@]31[C@@H]54)C2 (stereo not given in full) | 7.75% (active)
36 | CCCCOC(=O)c1cc(O)c(O)c(O)c1 | 85.1%
37 | CC(=O)NC1C(O[C@H]2C[C@H]3[C@@H]4CC=C5C[C@@H](O)CC[C@]5(C)[C@H]4CC[C@]3(C)[C@H]2[C@H](C)C(=O)CCC(C)C)OCC(O)C1O (stereo not given in full) | 37.9%
38 | CCN(CC)c1ccc(/C=N/NC(=O)C[N+](C)(C)C)cc1 | 102%
39 | Cn1cnc([N+](=O)[O-])c1S(=O)(=O)Oc1ccccc1 | 101%
40 | CC1=C(O)C(=O)CC1 | 107%
